The results in this text go back to PubChem BioAssay (EPA / NIEHS).

As a reminder, the AC50 is the midpoint of the concentration-response curve, whichever way the signal moves.

Some structures have more than one record in an assay (separate samples or runs), and their calls can disagree. Active and inactive are the calls of the source. The calls were made as follows: active = hit-call score of the fitted dose curve at least 0.9, where 1 is the maximum; inactive = score below 0.9.

This experiment is described as follows: BSK_3C_Vis: BioMAP Diversity Plus: 3C Assay for Morphology Visualization (AID 2283025).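 Also: fitted both ways so gain or loss versus DMSO counts.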 Particulars: primary human endothelial cells (HUVEC). As to the method: BSK_3C is a cell-based, multiplexed-readout assay that uses umbilical vein endothelium, a human vascular primary cell, with measurements taken at 24 hours after chemical dosing in a 96-well plate.BSK_3C_Vis is an assay component measured in the BSK_3C assay. It measures NA related to cell morphology using light microscopy technology.Data from the assay component BSK_3C_Vis was analyzed into 1 assay endpoint. This assay endpoint, BSK_3C_Vis, was analyzed with bidirectional fitting relative to DMSO as the negative control and baseline of activity. Using a type of morphology reporter, gain or loss-of-signal activity can be used to understand changes in the background control. Furthermore, this assay endpoint can be referred to as a secondary readout, because this assay has produced multiple assay endpoints where this one serves a background control function. To generalize the intended target to other relatable targets, this assay endpoint is annotated to the cell morphology intended target family, where the subfamily is cell conformation.
The levels of cell surface (or secreted, indicated by the prefix "s") biomarker endpoints were measured by ELISA. Overt cytotoxicity to cells in confluent adherent cultures (all systems other than the BT system) was assessed by measuring total protein levels using sulforhodamine B (SRB) staining in parallel cultures at the time of biomarker measurements, indicated as SRB endpoints. For proliferation assays for adherent cell types, individual cell types are cultured at sub-confluence and relative cell numbers quantified by SRB staining at time points optimized for each system (48 h: 3C and CASM3C systems; 72 h: BT and HDF3CGF systems; 96 h: SAg system). SRB was performed by staining cells with 0.1% SRB after fixation with 10% TCA and reading wells at 560 nm.Viability and proliferation of PBMC (T cells) was quantified by Alamar Blue reduction for the SAg and BT systems. For PBMC viability (referred to as PBMC Cytotoxicity within the assay endpoint names), cells were plated (75,000/well in a 96-well plate) and then chemical samples added for 1 h before addition of activators, SEB and TSST-1 (20 ng/mL final concentration each). Cells were incubated for 90 h. Then, Alamar Blue (20 uL/well) (Invitrogen, Cat DAL1100) was added for 6 h, and the plates were read with a fluorescence microplate reader at 546/580 nm (excitation/emission). For PBMC proliferation, cells were plated and activated as above but incubated for only 16 h prior to addition of Alamar Blue. Plates were read after 6 h.
`C=CCOCC(O)CCl` (configuration not stated): the result was inactive.

Consider `O=c1c2ccccc2oc2ccccc12`, for which the outcome was inactive.

Regarding `N#[N+]c1ccc2c(S(=O)(=O)[O-])cccc2c1O`, the outcome was inactive.

Consider `C#CC1(O)CC[C@H]2[C@@H]3CCC4=CCCC[C@@H]4[C@H]3CC[C@@]21C` (some centres not stated), for which the AC50 was 8.8 µM (active).

Consider `C=CCOc1c(Br)cc(Br)cc1Br`, for which the AC50 was 14.1 µM (active).

As for `c1ccc2c(c1)ccc1ncccc12`, the AC50 is 38.9 µM (active).

In the case of `O=Nc1ccc(O)cc1`, the result was inactive.

With `c1ccc2c(c1)ccc1cc3c(ccc4ccccc43)cc12`, the outcome was inactive and the concentration at half-maximal activity (AC50) is 35.7 µM (active).

As for `COCc1c(C(C)C)nc(C(C)C)c(/C=C/[C@@H](O)C[C@@H](O)CC(=O)O)c1-c1ccc(F)cc1`, the concentration at half-maximal activity (AC50) is 0.00941 µM (active).

Turning to `C=CC(=O)OCC(Br)CBr` (configuration not stated), the AC50 was 16.6 µM (active).

In the case of `CC1OC1C1CCC2(C)OC2C1` (configuration not stated), the result was inactive.

On to `O=C(Nc1ccccc1SSc1ccccc1NC(=O)c1ccccc1)c1ccccc1`, for which the AC50 was 14.1 µM (active).

For the compound `CCCCC/C=C\C/C=C\CCCCCCCC(=O)OC`, the concentration at half-maximal activity (AC50) is 37.5 µM (active).

As to `CCCCC(CC)COC(=O)c1ccccc1O` (configuration not stated), the concentration at half-maximal activity (AC50) was 19.9 µM (active).

On to `CC(C)C(=O)C(C)C`, for which the result was inactive.

Turning to `c1ccc(-c2ccccn2)nc1`, the result was inactive.

As for `CCCCCCCCc1ccc(Nc2ccc(CCCCCCCC)cc2)cc1`, the result was inactive.

As to `C=CC=CC=CCCCCC`, the outcome was inactive.

Turning to `CCCCCCCCCCCCCCCC[N+](C)(C)CC`, the AC50 was 0.533 µM (active).

On to `CCO[Si](CCCN=C=O)(OCC)OCC`, for which the outcome was inactive.

Take `COc1ccc2nc(N)sc2c1`: the result was inactive.

Take `CCOc1nc(F)cc2nc(S(=O)(=O)Nc3c(Cl)cccc3C(=O)OC)nn12`: the outcome was inactive.

`CCCCNc1ccc(NCCCC)c2c1C(=O)c1ccccc1C2=O`: the outcome was inactive.

As for `S=C(NC1CCCCC1)NC1CCCCC1`, the result was inactive.

As for `C/C=C\C/C=C/CCCCCCCCOC(C)=O`, the outcome was inactive.

Consider `O=C(Cl)c1cc(C(=O)Cl)cc(C(=O)Cl)c1`, for which the concentration at half-maximal activity (AC50) was 12.5 µM (active).
